In the OligoGym collection:

Each sequence was assayed against IL13RA1 (assay: pooled miR-30 sensor sort-seq; sequence = guide strand). Settings: shRNA.
Also: reference of the scale not given here.

| Sequence | sensor-assay potency score (higher = more potent) |
| --- | --- |
| TTCTTATCTTGTTTGTCGCCAA | -0.0977 |
| TTTCTTATCTTGTTTGTCGCCA | 0.315 |
| ATAGACTACAATTTGAGCTGGC | 0.897 |
| TTGCTTCTCATAGATGTCGTAC | -0.044 |
| TTGACTCTTATTCTGACTGTGT | 0.685 |
| TTGTTCAAAACTGGAATCCTTC | -0.391 |
| TTTGACTCTTATTCTGACTGTG | 0.568 |
| TAGTAGAGAGTATAGTTAGTGT | -0.663 |
| TTGACCATTATTTGGACACTGT | 0.157 |
| TTTTCTATCAGCACTACAGAGT | -0.723 |
| TTCCATGTCCATATTACTGTGC | -0.274 |
| TACAGAGTCGGTTTCCTCCTTG | 0.15 |

What follows are sequences tested against IL16 in the same assay as above. Settings: shRNA.

| Sequence | sensor-assay potency score (higher = more potent) |
| --- | --- |
| TTCTACAGAAACATCACTGGCT | 0.755 |
| TTGGTCTCGAAGTTCCCGCAGC | -0.85 |
| TTTAGGAACAACCTTTTGCTGG | -0.755 |
| ATCTTCTCCAGTGTCACCGTGC | -0.369 |
| TTCATGAAGAATATCCTCCTAC | 0.448 |
| TTTCTCCTGATGACAATCGTGA | -0.801 |
| TTTCTAGATCTGCTCCTCCTGC | -0.608 |
| TTTGTTCTGAGGCTGCTCCTTT | 0.156 |
| TTCTCCAGTGTCACCGTGCAGA | -0.677 |
